# Measurements taken from the supplement of paper PMC8728848.
# Many of the other results were omitted from the sample, so the strongest signals are more common in it than they were.
# Tests used:
# Experiment in all cases: glycan array binding signal (z-score within array); higher = stronger binding
# Settings in all cases: glycan notation: IUPAC condensed, linker removed
# [1] = target: Fuc(a1-2)Gal(b1-3)[Fuc(a1-4)]GlcNAc(b1-2)Man(a1-3)[Fuc(a1-2)Gal(b1-3)[Fuc(a1-4)]GlcNAc(b1-2)Man(a1-3)]Man(b1-4)GlcNAc(b1-4)GlcNAc
# How it was run: (§1)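 Columns mapping to the same glycan were averaged after glycan names were converted to IUPAC-condensed notation. The data come from 3228 arrays in the Consortium for Functional Glycomics database, limited to those with an available protein sequence. Binding is reported as a within-array Z-score averaged across arrays of one protein sequence and across linkers.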
# [2] = target: Fuc(a1-2)Gal(b1-4)Fuc(a1-3)]GlcNAc(b1-2)Man(a1-3)[Fuc(a1-2)Gal(b1-4)[Fuc(a1-3)]GlcNAc(b1-2)Man(a1-6)]Man(b1-4)GlcNAc(b1-4)GlcNAc
# How it was run: as §1
# [3] = target: Fuc(a1-2)Gal(b1-4)GlcNAc(b1-2)Man(a1-3)[Fuc(a1-2)Gal(b1-4)GlcNAc(b1-2)Man(a1-6)]Man(b1-4)GlcNAc(b1-4)[Fuc(a1-6)]GlcNAc
# How it was run: as §1
# [4] = target: Fuc(a1-2)Gal(b1-4)[Fuc(a1-3)]GlcNAc
# How it was run: as §1
# [5] = target: Fuc(a1-2)Gal(b1-4)[Fuc(a1-3)]GlcNAc(b1-2)Man(a1-3)[Fuc(a1-2)Gal(b1-4)[Fuc(a1-3)]GlcNAc(b1-2)Man(a1-6)]Man(b1-4)GlcNAc(b1-4)GlcNAc
# How it was run: as §1
# [6] = target: Fuc(a1-2)[GalNAc(a1-3)]Gal(b1-3)GalNAc(a1-3)[Fuc(a1-2)]Gal(b1-4)GlcNAc
# How it was run: as §1
# [7] = target: Fuc(a1-2)[GalNAc(a1-3)]Gal(b1-3)GalNAc(b1-3)Gal(a1-4)Gal(b1-4)Glc
# How it was run: as §1
# [8] = target: Fuc(a1-2)[GalNAc(a1-3)]Gal(b1-4)GlcNAc(b1-3)Gal(b1-4)GlcNAc
# How it was run: as §1
# [9] = target: Fuc(a1-2)[GalNAc(a1-3)]Gal(b1-4)GlcNAc(b1-3)Gal(b1-4)GlcNAc(b1-3)Gal(b1-4)GlcNAc
# How it was run: as §1
# [10] = target: Fuc(a1-2)[GalNAc(a1-3)]Gal(b1-4)GlcNAc(b1-6)GalNAc
# How it was run: as §1
# [11] = target: Fuc(a1-2)[GalNAc(a1-4)]Gal(b1-4)GlcNAc
# How it was run: as §1
# [12] = target: Fuc(a1-3)[Gal(b1-4)]GlcNAc(b1-4)Gal(b1-4)[Fuc(a1-3)]GlcNAc(b1-4)Gal(b1-4)[Fuc(a1-3)]GlcNAc
# How it was run: as §1
# [13] = target: Fuc(a1-3)[Gal(b1-4)]GlcNAc(b1-6)[Gal(b1-3)GlcNAc(b1-3)]Gal(b1-4)Glc
# How it was run: as §1
# Gal(a1-3)Gal(b1-4)Glc = target: Gal(a1-3)Gal(b1-4)Glc
# How it was run: as §1
# Gal(b1-2)Gal = target: Gal(b1-2)Gal
# How it was run: as §1
# [14] = target: Gal(b1-3)Gal(b1-4)GlcNAc(b1-2)Man(a1-3)[Gal(b1-3)Gal(b1-4)GlcNAc(b1-2)Man(a1-6)]Man(b1-4)GlcNAc(b1-4)GlcNAc
# How it was run: as §1
# Gal(b1-3)GlcNAc(b1-2)Man = target: Gal(b1-3)GlcNAc(b1-2)Man
# How it was run: as §1
# [15] = target: Gal(b1-3)GlcNAc(b1-3)Gal(b1-4)GlcNAc(b1-6)[Gal(b1-3)GlcNAc(b1-3)]Gal(b1-4)Glc
# How it was run: as §1
# [16] = target: Gal(b1-3)[Fuc(a1-4)]GlcNAc(b1-2)Man(a1-3)[Gal(b1-3)[Fuc(a1-4)]GlcNAc(b1-2)Man(a1-6)]Man(b1-4)GlcNAc(b1-4)[Fuc(a1-6)]GlcNAc
# How it was run: as §1
# [17] = target: Gal(b1-3)[GlcNAc(b1-6)]GalNAc
# How it was run: as §1
# [18] = target: Gal(b1-3)[Neu5Ac(b2-6)]GalNAc
# How it was run: as §1
# [19] = target: Gal(b1-4)GlcNAc(b1-2)Man(a1-6)[GlcNAc(b1-2)Man(a1-3)]Man(b1-4)GlcNAc(b1-4)GlcNAc
# How it was run: as §1
# [20] = target: Gal(b1-4)GlcNAc(b1-2)[Gal(b1-4)GlcNAc(b1-6)]Man(a1-6)[GlcNAc(b1-4)][Gal(b1-4)GlcNAc(b1-2)[Gal(b1-4)GlcNAc(b1-4)]Man(a1-3)]Man(b1-4)GlcNAc(b1-4)[Fuc(a1-6)]GlcNAc
# How it was run: as §1
# [21] = target: Gal(b1-4)GlcNAc(b1-3)Gal(b1-4)GlcNAc(b1-3)Gal(b1-4)GlcNAc(b1-2)[Gal(b1-4)GlcNAc(b1-3)Gal(b1-4)GlcNAc(b1-3)Gal(b1-4)GlcNAc(b1-6)]Man(a1-6)[Gal(b1-4)GlcNAc(b1-3)Gal(b1-4)GlcNAc(b1-3)Gal(b1-4)GlcNAc(b1-2)Man(a1-3)]Man(b1-4)GlcNAc(b1-4)[Fuc(a1-6)]GlcNAc
# How it was run: as §1
# [22] = target: Gal(b1-4)GlcNAc(b1-3)Gal(b1-4)GlcNAc(b1-3)Gal(b1-4)GlcNAc(b1-3)Gal(b1-4)GlcNAc(b1-3)Gal(b1-4)GlcNAc(b1-2)Man(a1-3)[Gal(b1-4)GlcNAc(b1-3)Gal(b1-4)GlcNAc(b1-3)Gal(b1-4)GlcNAc(b1-3)Gal(b1-4)GlcNAc(b1-3)Gal(b1-4)GlcNAc(b1-2)Man(a1-6)]Man(b1-4)GlcNAc(b1-4)[Fuc(a1-6)]GlcNAc
# How it was run: as §1
# Gal3S6S(b1-4)GlcNAc = target: Gal3S6S(b1-4)GlcNAc
# How it was run: as §1
# Gal4S(b1-4)GlcNAc = target: Gal4S(b1-4)GlcNAc
# How it was run: as §1
# Gal6S(b1-3)GlcNAc6S = target: Gal6S(b1-3)GlcNAc6S
# How it was run: as §1
binder,measurement,setting,value
"HPA (Helix pomatia), Q575S3 (protein) MWAHLTGLLLICALSLSAAQRAQTGEIDCGSDSSWPKDPSDNPNRDNTREIVKHVTFSPQFCREPKVILSVTTLDAEHTKNLRYEARLKSVSPSGLSASCYSWHDGTIYRMKLSWLAVED",glycan array binding signal (z-score),[1],-0.229
same,glycan array binding signal (z-score),[2],-0.186
same,glycan array binding signal (z-score),[3],-0.229
same,glycan array binding signal (z-score),[4],-0.264
same,glycan array binding signal (z-score),[5],-0.221
same,glycan array binding signal (z-score),[6],4.9
same,glycan array binding signal (z-score),[7],4.46
same,glycan array binding signal (z-score),[8],4.44
same,glycan array binding signal (z-score),[9],4.28
same,glycan array binding signal (z-score),[10],2.54
same,glycan array binding signal (z-score),[11],5.52
same,glycan array binding signal (z-score),[12],-0.271
same,glycan array binding signal (z-score),[13],-0.251
same,glycan array binding signal (z-score),Gal(a1-3)Gal(b1-4)Glc,-0.261
same,glycan array binding signal (z-score),Gal(b1-2)Gal,-0.259
same,glycan array binding signal (z-score),[14],-0.266
same,glycan array binding signal (z-score),Gal(b1-3)GlcNAc(b1-2)Man,0.558
same,glycan array binding signal (z-score),[15],-0.246
same,glycan array binding signal (z-score),[16],-0.227
same,glycan array binding signal (z-score),[17],-0.265
same,glycan array binding signal (z-score),[18],-0.268
same,glycan array binding signal (z-score),[19],-0.239
same,glycan array binding signal (z-score),[20],-0.252
same,glycan array binding signal (z-score),[21],-0.25
same,glycan array binding signal (z-score),[22],-0.253
same,glycan array binding signal (z-score),Gal3S6S(b1-4)GlcNAc,-0.266
same,glycan array binding signal (z-score),Gal4S(b1-4)GlcNAc,-0.267
same,glycan array binding signal (z-score),Gal6S(b1-3)GlcNAc6S,-0.242
